The values below come from PubChem BioAssay AID463173 (ICCB-Longwood Screening Facility, Harvard Medical School, 2010).

Each structure is given as a SMILES string. Among all 52,000 compounds or so, about 1,700 (3.3%) were called active. The sample as a whole holds a higher share of actives than the screen did. Values without a mark were called inactive. Cut-off read from the data, not from the text of the source: active = survival mostly below about 52% (no sharp cut-off); inactive = mostly above about 56%.

In this test the test system is Wild type. The test can be described thus: growth inhibition of S. aureus wild type versus tarO mutant, primary screen, teichoic acid synthesis inhibitors, RN4220, OD600 (AID 463173). The following applies: S. aureus RN4220 wild type/DeltatarO growth, OD600, 18 h, stronger effect = lower value, screened at 18.75 µg/mL (by protocol).
For the molecule `COc1cccc(NC(=O)N(Cc2nc3ccccc3c(=O)[nH]2)C2CCCCC2)c1`, the survival was 122%. Then `O=C1CCCc2c1cc(C(=O)Nc1ccc(Cl)cn1)c(=O)n2-c1ccccc1`, with 110%; and `CCOC(=O)c1c(C)[nH]c(C)c1S(=O)(=O)N(C)CC(=O)Nc1cccc(C(F)(F)F)c1`, with 69%. For `COc1ccccc1OCCn1c(NC(=O)c2ccccc2Cl)nc2ccccc21`, the survival was -10% (active). Then `CCOC(=O)N1CCN(C(=O)c2c(C)nn(-c3cccc(C)c3)c2-n2cccc2)CC1`, with -3% (active); and `CC1Cc2ccccc2N1S(=O)(=O)c1nnc(NC(=O)c2ccccc2)s1` (stereo not drawn), with 18%. On to `COc1ccc(-c2cc(C(F)(F)F)nc(SCC(=O)NCc3ccc(Cl)cc3)n2)cc1`, for which the survival was 83%. The figure for `CCOC(=O)c1ccc(N2C(=O)c3n[nH]c(C)c3C2c2ccc(C(C)(C)C)cc2)cc1` (stereo not drawn) is 81%; for `CCC(C)(C)n1nnnc1C(c1ccccc1OC)N1CCN(C(=O)c2ccco2)CC1` (stereo not drawn) it is 105%; for `COc1cccc(CNC(=O)CSc2n[nH]c(-c3ccccc3Cl)n2)c1` it is 75%. Then `Cc1ccc(Nc2c(-c3ccc(O)cc3)nc3cccc(C)n23)cc1`, with 91%; and `CCOc1ccc(CNC(=O)C2CCN(Cc3cc4ccccc4n3Cc3ccccc3C)CC2)cc1`, with 60%. The figure for `CCOc1ccc(C2CC(=O)Nc3c2c(=O)[nH]c2ncnn32)cc1` (stereo not drawn) is 68%. Take `COc1cc(C(=O)n2nc(C)c(Sc3ccc(Cl)cc3)c2C)cc(OC)c1OC`: the survival is 47%.

`O=C1CC(c2ccccc2)Cc2[nH]c(=O)c(C(=O)Nc3ccc(F)cc3)cc21` (stereo not drawn): the survival is 75%.

Turning to `CCCCCNC(=O)c1ccc2c(c1)nc(C)n2-c1cccc(C)c1`, the survival was -2% (active).

Consider `CC1CCN(S(=O)(=O)c2ccc(S(=O)(=O)N3CCCN(Cc4ccccc4)C3)cc2)CC1`, for which the survival was 107%. Then `CCOc1ccc(NC(=O)/C(C#N)=C\c2cc(C)n(C)c2C)cc1`, with 103%. The figure for `CCc1nc(NCCCO)c2nnn(Cc3ccccc3F)c2n1` is 106%; for `CC(C)(C)OC(=O)N1CCC(c2c(C(=O)N3CCN(C(=O)c4ccco4)CC3)cnn2-c2cccc(Cl)c2)CC1` it is 95%; for `Cc1cccc(C(=O)Nc2sc3c(c2C(=O)Nc2ccccc2)CCC3)c1` it is 67%. For `COc1ccc(-c2nc(CCNC(=O)c3cccs3)cs2)cc1OC`, the survival was 159%.

Regarding `Cc1c(Cl)cccc1NC(=O)c1cc2nc(-c3ccc4c(c3)OCO4)cc(C(F)(F)F)n2n1`, the survival was 76%.
